The full list was thinned out, with hits kept by preference.
12-LOX inh – Primary qHTS assay for inhibitors of human arachidonate 12S-lipoxygenase (ALOX12): Round 2; Potency, µM (doses to about 108 µM), inactives show at the highest dose activity change, negative = inhibition, actives largely listed as inhibitors; AID 1671190, 2021; Polyunsaturated fatty acid lipoxygenase ALOX12 (Homo sapiens), P18054; purified 12hLO, xylenol orange hydroperoxide absorbance; 580,000 compounds, 1.1% hits; also: potency is read from the fitted curve at half-maximal effect
Target sequence (P18054 whole entry, looked up): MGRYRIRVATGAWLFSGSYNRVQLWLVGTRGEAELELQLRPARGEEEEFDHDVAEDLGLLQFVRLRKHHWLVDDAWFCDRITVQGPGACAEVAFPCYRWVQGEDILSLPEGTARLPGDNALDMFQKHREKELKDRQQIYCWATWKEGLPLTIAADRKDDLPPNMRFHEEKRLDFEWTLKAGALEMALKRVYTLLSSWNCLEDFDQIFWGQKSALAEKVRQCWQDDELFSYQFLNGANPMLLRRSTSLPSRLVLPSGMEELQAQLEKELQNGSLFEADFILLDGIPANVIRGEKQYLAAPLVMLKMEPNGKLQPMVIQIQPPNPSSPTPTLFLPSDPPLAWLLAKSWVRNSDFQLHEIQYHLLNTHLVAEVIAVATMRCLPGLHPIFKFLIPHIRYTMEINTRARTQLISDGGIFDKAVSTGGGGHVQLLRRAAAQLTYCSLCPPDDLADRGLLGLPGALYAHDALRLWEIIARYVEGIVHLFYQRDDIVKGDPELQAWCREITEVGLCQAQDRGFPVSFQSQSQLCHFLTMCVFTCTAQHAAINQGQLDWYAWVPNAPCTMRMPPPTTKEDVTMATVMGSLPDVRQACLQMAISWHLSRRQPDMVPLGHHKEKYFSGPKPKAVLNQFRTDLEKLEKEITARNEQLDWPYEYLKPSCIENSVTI
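Purified human 12hLO (150 nM final) in 25 mM Hepes, 0.01% Triton X-100, pH 7.0 was preincubated 15 min at room temperature with compound. Then 40 uM arachidonic acid was added, 30 min. Hydroperoxide was read by Fe-XO absorbance ratio 573/405 nm.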
HT1080 IDH1KD tx – qHTS for induction of synthetic lethality in tumor cells producing 2HG: qHTS for the HT-1080-IDH1KD cell line; Potency, µM (highest dose often 46.1 µM), without a hit: at the highest dose activity, negative = toxicity, most hits filed as cytotoxic; 360,000 compounds, 2% hits; HT-1080 IDH1 knockdown viability, ATP luminescence, 48 h;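 also: potency is read from the fitted curve at half-maximal effect; 0% = DMSO wells and -100% = cell-free medium wells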
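Assay cells: HT-1080 with IDH1 knockdown, 750 per well, RPMI/5% FBS. Exposure: 48 h at 37 °C following 2 h pre-incubation. Read: CellTiter-Glo luminescence; fitted concentration-response, curve class assigned.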
IL-1B inflam inh – qHTS for Inhibitors of Inflammasome Signaling: IL-1-beta AlphaLISA Primary Screen; THP-1 LPS/ATP IL-1B secretion, AlphaLISA, 16 h; hits give low values; activity change, % at 57.5 µM; 360,000 compounds, 4.7% hits; in the data active = activity change below about -50%; inconclusive = mostly about -30% to -49%
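Secreted IL-1B measured by AlphaLISA bead assay after 16 h compound exposure of THP-1 cells; compounds (final up to 57.5 uM) added 1 h before LPS (250 ng/mL) and ATP (1.25 mM) stimulation; lower signal means less secretion.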
DT40 TDP1 no CPT – qHTS for Inhibitors of human tyrosyl-DNA phosphodiesterase 1 (TDP1): qHTS in cells in absence of CPT | 420,000 compounds, 15% hits | AID 686978, 2013 | DT40 Tdp1-/- hTDP1 cells, no CPT, ATP luminescence, 48 h | Potency, µM (highest dose often 46.2 µM), inactives show top-dose activity change, negative = growth inhibition, actives largely listed as inhibitors; also: potency is read from the fitted curve at half-maximal effect; nearly all actives have a fitted effect of over 55% in size
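Chicken DT40 Tdp1-/- cells stably complemented with human TDP1 were seeded at 400 cells/well with DMSO in place of 20 nM camptothecin. After compound pinning, cells grew at least 48 hr at 37 °C; viability read by CellTiter-Glo luminescence.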
HT1080NT lethal – qHTS for induction of synthetic lethality in tumor cells producing 2HG: qHTS for the HT-1080-NT fibrosarcoma cell line; HT-1080-NT fibrosarcoma viability, CellTiter-Glo ATP luminescence, 48 h; Potency, µM (titrated, usually from 46.1 µM), inactives show at the top dose activity, negative = less viability, hits mostly cytotoxic; 360,000 compounds, 1.6% hits; AID 686970, 2013;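 also: NT is the 2HG producing partner of a matched IDH1 knockdown line; potency is read from the fitted curve at half-maximal effect; 0% = DMSO-treated cells and -100% = media-only wells without cells; nearly all actives have a fitted effect of over 55% in size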
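Read-out is CellTiter-Glo luminescence after 10 minutes at room temperature, following 48 hours' compound treatment of HT-1080-NT cells (750 cells/well, RPMI, 5% FBS, 37 degrees C).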
TDP1 cell CPT – qHTS for Inhibitors of human tyrosyl-DNA phosphodiesterase 1 (TDP1): qHTS in cells in presence of CPT | 420,000 compounds, 12% hits | chicken DT40 Tdp1-/-;hTDP1 cells + 20 nM CPT, ATP luminescence, 48 h | Potency, µM (titrated, usually from 46.2 µM), inactives show top-dose activity change, negative = growth inhibition, actives largely listed as inhibitors; also: potency is read from the fitted curve at half-maximal effect; nearly all actives have a fitted effect of over 55% in size
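Chicken DT40 Tdp1-/- cells complemented with human TDP1, 400 cells/well, exposed to compounds plus 20 nM camptothecin for at least 48 h at 37 C; viability read as ATP content by CellTiter-Glo luminescence.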
Starred values were filed as active, the others as inactive; i = inactive; ? = inconclusive; . = not tested or not shown; ! = not active in a repeat. Unless noted, calls follow the shape of the dose curve; as a rule, active = well fitted curve in the direction sought with a large enough effect; inconclusive = small, poorly fitted or top-dose-only effect, or another doubt; inactive = no such curve, though single readings can be large; an effect the other way counts as inactive or inconclusive. Unless noted, % is scaled to controls: 0 for no effect and ±100 for the full control effect.

SMILES	12-LOX inh	HT1080 IDH1KD tx	IL-1B inflam inh	DT40 TDP1 no CPT	HT1080NT lethal	TDP1 cell CPT
Cc1ccc2c(c1)c(=O)c1ccccc1n2CCCC(=O)Nc1ccc(Cl)cc1C	-7.2%	.	.	?	.	?
O=C1O[C@@H](c2ccccc2)C[C@@H](O)C(=O)CCCc2ccccc21	-23.8%	2.0%	9.9	?	-8.6%	?
CCOc1cc(C=C(C(=O)OC)C(=O)OC)ccc1OCc1ccc([N+](=O)[O-])cc1	0.0%	7.31µM*	-118.2*	11.6µM*	5.8µM*	6.51µM*
Cc1noc(C)c1NC(=O)N(C)C[C@H]1OCCCC[C@@H](C)Oc2ccc(NC(=O)c3ccccc3)cc2C(=O)N([C@H](C)CO)C[C@@H]1C	-9.7%	1.4%	-13.9	-18.6%	-0.3%	?
Clc1ccc(SCCOCCN2CCOCC2)cc1	-12.0%	-0.8%	-2.3	?	-0.1%	-27.6%
CCOc1cc(N)c(Br)cc1OCC	15.2%	.	.	.	.	.
Cc1ccc(SCC2(O)CCN(C(=O)c3ccc(Cl)cc3)CC2)cc1	?	-15.9%	29.1	?	-0.4%	?
CN(C)C(=O)CN1CCCN(C(=O)C2CCN(S(=O)(=O)c3ccc(F)c(Cl)c3)CC2)CC1	36.9%	.	.	.	.	.
S=C(NCc1ccncc1)Nc1ccc(Cl)c(Cl)c1	-17.7%	?	-60.7*	?	-21.1%	?
CN(C)c1ccc(-c2nnn(CC(=O)N3c4ccccc4CCc4ccccc43)n2)cc1	-4.1%	2.4%	-1.9	16.4µM*	14.0%	?
CCOC(=O)Cn1c(=O)c2c(nc(N3CCOCC3)n2C)n(C)c1=O	8.2%	13.9%	5.1	-13.1%	6.5%	-3.6%
CNc1ccc(Br)cc(C(=O)/C=C/c2ccc(OC)cc2)c1=O	31.6µM*	3.2%	?	18.4µM*	0.2%	6.51µM*
CNc1nc2ccccc2n1CC(=O)c1ccccc1	-7.8%	3.9%	18.7	1.8%	-2.7%	11.1%
Cc1cccc2sc(N(CCCN(C)C)C(=O)COc3ccccc3)nc12	-25.1%	.	.	-6.1%	.	-5.4%
COc1ccc(N(C(=O)c2cnccn2)C(C(=O)NC2CCCCC2)c2ccc(Cl)cc2)cc1 (stereo not given)	6.2%	0.8%	3.6	-3.2%	0.0%	-0.3%
COc1ccc(-c2oc(=O)c3cc(OC)c(OC)cc3c2-c2ccc3c(c2)OCO3)cc1	-15.5%	-6.4%	-10.8	18.4µM*	-3.2%	16.4µM*
COc1ccccc1CNC(=O)Cc1csc(NC(=O)Nc2ccccc2OC)n1	-1.8%	2.4%	1.6	23.1µM*	6.6%	16.4µM*
CCOC(=O)c1c(C)n(CC(=O)OC)c2ccc(OC)cc12	56.8%	.	.	.	.	.
O=C(O)c1ccc(N/N=C/c2ccc(-c3cccc(Cl)c3)o2)cc1	8.2%	16.4µM*	-12.9	-10.5%	10.3µM*	?
COc1cccc(C(=O)N2N=C(c3ccccc3)CC2(O)C(F)(F)F)c1 (stereo not given)	2.1%	2.6%	-1.9	?	8.6%	3.2%
CC1(C)CC(=O)C2=C(C1)C(c1cn(-c3ccccc3)nc1-c1ccccc1)C(C#N)=C(N)O2 (stereo not given)	-24.0%	?	-56.3*	?	?	?
CC(Cc1cccnc1)NC(=O)c1cc(COc2c(F)cccc2F)on1 (stereo not given)	0.0%	0.7%	-1.7	?	0.6%	?
O=C(C1CCCC1)N1CCC(Cc2nncn2CC2CC2)C1 (stereo not given)	-1.9%	.	.	.	.	.
CC(CCCC(C)(C)O)NC(=O)c1cc(COc2ccc3ncccc3c2)on1 (stereo not given)	2.9%	-22.4%	-0.5	4.61µM*	-5.3%	8.2µM*
Cc1ccc(C)c(S(=O)(=O)Nc2ccc3[nH]c(=O)[nH]c3c2)c1	-16.0%	-16.8%	10.8	?	1.5%	?
SMILES	12-LOX inh	HT1080 IDH1KD tx	IL-1B inflam inh	DT40 TDP1 no CPT	HT1080NT lethal	TDP1 cell CPT
COc1ccc(S(=O)(=O)N(C)C[C@H]2OCCCC[C@H](C)Oc3ccc(NC(=O)Nc4ccc(F)cc4)cc3C(=O)N([C@H](C)CO)C[C@H]2C)cc1	-3.3%	-14.4%	-8.9	-11.3%	-16.2%	?
CN(Cc1ccccc1)C(=S)NC(=O)c1cccs1	i	-24.5%	50.6	?	-25.3%	?
CC(C)c1ccc(/C=C(/C#N)C(=O)Nc2cccc3ncccc23)cc1	15.8µM*	.	.	.	.	.
CC[C@@H](C)C(NC(=O)OC(C)(C)C)c1cn([C@@H](CCC(=O)OC(C)(C)C)C(=O)N2CCN(C(=O)OC(C)(C)C)CC2)nn1 (stereo not given in full)	?	8.2%	?	14.6µM*	9.4%	?
O=C(Cc1cccc(F)c1)N1CCCC(c2noc(COc3ccccc3)n2)C1 (stereo not given)	54.4%	.	.	.	.	.
Nc1ccc(Nc2ccccc2N)cc1	?	?	6.1	10.3µM*	?	5.17µM*
COc1cccc(C2=NN(C(=O)c3ccccc3)C(O)(C(F)(F)F)C2)c1 (stereo not given)	-15.5%	-14.9%	-10.2	20.6µM*	-6.0%	16.4µM*
CCS(=O)(=O)Nc1ccc(C2=NN(S(C)(=O)=O)C(c3cccs3)C2)cc1 (stereo not given)	0.0%	-12.6%	9.1	-21.6%	-10.8%	-2.5%
Cc1ccc(S(=O)(=O)NCc2ccc(N3CCN(C(=O)OC(C)(C)C)CC3)cc2)cc1	-0.2%	-1.3%	20.6	16.4µM*	4.5%	13µM*
O=C(Cc1ccc(F)cc1)N1CCC2(CC1)NC(=O)N(Cc1ccc(F)cc1)C2=O	6.1%	.	.	.	.	.
CCC(=O)Nc1ccc2nc(SCc3ccc(C)cc3)sc2c1	-23.5%	.	.	?	.	-26.3%
